Laboratory results taken from PubChem BioAssay (EPA / NIEHS).
Inconclusive results are not listed. Some compounds were tested as several samples or in several runs, with calls that do not always agree. Active and inactive are the calls of the source. Rule for the calls, unless noted: active = hit-call score of the fitted dose curve at least 0.9, where 1 is the maximum; inactive = score below 0.9.

Columns and labels:
[1] = CCTE_Shafer_MEA_acute_spike_number: CCTE's Neural Acute Assay for Total Number of Spikes, Shafer Lab (AID 2284008);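 for AC50: curve fitted for decrease in spike count so AC50 reflects inhibitors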
How it was run: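 Primary rat cortical neurons on 16-electrode MEA wells; on DIV 13 or 15, 40-min baseline then 40-min recording with compound (0.03-40 uM) at 37 C. Spikes detected at 8x rms noise; percent change versus baseline, DMSO as negative control.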

[2] = CCTE_Shafer_MEA_acute_firing_rate_mean: CCTE's Neural Acute Assay for Mean Firing Rate, Shafer Lab (AID 2284009);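 note: analyzed for loss of signal so actives lower firing rate relative to DMSO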
How it was run: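 Rat primary cortical neurons on 48-well MEA plates, dosed at 0.03-40 uM on DIV 13 or 15; 40 min spontaneous activity recorded at 37 C before and after compound. Spike rate per electrode averaged per well, expressed as percent change from baseline.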

[3] = CCTE_Harrill_HTTr_Viability_MCF7: CCTE's 6-hour Cell Viability Assessment for the High-Throughput Transcriptomics (HTTr) Platform, in MCF-7 cells cultured in DMEM + 10% fetal bovine serum, Harrill Lab (AID 2284010)
How it was run: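 Viability measured through PI dye exclusion by high-content imaging at 6 h post-dosing.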

[4] = CCTE_Harrill_HTTr_Apoptosis_MCF7: CCTE's 6-hour Apoptosis Assessment for the High-Throughput Transcriptomics (HTTr) Platform, in MCF-7 cells cultured in DMEM + 10% fetal bovine serum, Harrill Lab (AID 2284011)
How it was run: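 MCF-7 cells in DMEM + 10% fetal bovine serum were exposed to chemicals for 6 hours over an eight-point dilution series. Caspase-3/7 activation was imaged by high content imaging with CellEvent Caspase 3/7 Green; bidirectional fitting used DMSO as baseline.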

[5] = CCTE_Harrill_HTTr_CellCount_MCF7: CCTE's Cell Proliferation Assessment for the High-Throughput Transcriptomics (HTTr) Platform, Harrill Lab (AID 2284012; active = hit-call score of the fitted dose curve at least 0.9, where 1 is the maximum;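 note: count of Hoechst-stained nuclei per well by high-content imaging in MCF-7 cells; cells exposed to compound for six hours; intended direction is loss of nuclei count meaning fewer cells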)
How it was run: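 Nuclei counting (Hoechst, high content imaging) in MCF-7 after a 6 h treatment at eight concentrations. Activity fitted bidirectionally, DMSO as negative control.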

[6] = CCTE_Shafer_MEA_acute_burst_number: CCTE's Neural Acute Assay for Single-Electrode Bursts, Shafer Lab (AID 2284013)
How it was run: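 Primary rat cortical neurons on 16-electrode MEA wells, treated on DIV 13 or 15 with compound at 0.03-40 uM. Single-electrode burst count from 40-min recordings at 37 C before and after exposure; percent change from baseline per well, DMSO negative control.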

[7] = CCTE_Shafer_MEA_acute_burst_duration_mean: CCTE's Neural Acute Assay for Mean Burst Duration, Shafer Lab (AID 2284014);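 note: hits are decreases in mean burst duration relative to DMSO controls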
How it was run: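 Rat primary cortical neurons on 48-well MEA, treated at DIV 13 or 15 with 0.03-40 uM in at least 3 wells. Value is percent change in mean burst duration, comparing 40 min recordings at 37 C before and during exposure.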

[8] = CCTE_Shafer_MEA_acute_interburst_interval_mean: CCTE's Neural Acute Assay for Mean Interburst Interval, Shafer Lab (AID 2284016);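 note: percent change of mean interburst interval versus each well's own pre-dose baseline; curves fitted for decrease in interburst interval relative to DMSO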
How it was run: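 MEA recording of spontaneous network bursting in primary rat cortical cultures; mean interburst interval was compared before and after a 40-min compound exposure (0.03-40 uM) and expressed as percent change, relative to DMSO.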

[9] = CCTE_Shafer_MEA_acute_burst_percentage_mean: CCTE's Neural Acute Assay for Percentage of Spikes in a Burst, Shafer Lab (AID 2284017);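 for AC50: curve fitted for loss of signal so potency reflects decreased burst percentage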
How it was run: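 Compounds were tested at 0.03-40 uM on primary rat cortical neuron networks grown over microelectrodes, with at least three wells per compound. Spontaneous firing was recorded for 40 min before and 40 min after dosing, and the change in burst percentage was computed per well.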

[10] = CCTE_Shafer_MEA_acute_burst_percentage_std: CCTE's Neural Acute Assay for Standard Deviation of Burst Percentage, Shafer Lab (AID 2284018);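 note: fitted in the negative direction so actives lower burst percentage SD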
How it was run: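 Rat primary cortical neurons on 48-well MEAs, DIV 13 or 15, 37 C. 40-min baseline then 40-min recording with compound (0.03-40 uM); well-level SD of per-electrode burst spike percentage, expressed as percent change from baseline.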

[11] = CCTE_Shafer_MEA_acute_per_network_burst_spike_number_mean: CCTE's Neural Acute Assay for Average Number of Spikes in a Network Burst, Shafer Lab (AID 2284019);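 for AC50: curve fitted for loss of signal so actives reduce spikes per network burst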
How it was run: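 Rat primary cortical neurons on 48-well MEA at DIV 13 or 15, 37 C; compounds 0.03-40 uM, at least three wells each. 40-min baseline then 40-min exposure recording; percent change in mean spikes per network burst.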

[12] = CCTE_Shafer_MEA_acute_per_network_burst_spike_number_std: CCTE's Neural Acute Assay for Standard Deviation of Number of Spikes in a Network Burst, Shafer Lab (AID 2284020);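 note: fitted for decrease in spike-number SD versus DMSO so actives lower it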
How it was run: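 Rat primary cortical neurons on 48-well MEA (16 electrodes/well), treated DIV 13 or 15 at 0.03-40 uM, ≥3 wells per compound. 40 min recordings at 37 C before and after dosing; value is percent change in network-burst spike-number SD, negative direction vs DMSO.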

[13] = CCTE_Shafer_MEA_acute_per_network_burst_electrodes_number_mean: CCTE's Neural Acute Assay for Mean Number of Electrodes in a Network Burst, Shafer Lab (AID 2284021);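 note: curves fitted for decreases only so hits reduce electrodes per burst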
How it was run: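 Rat primary cortical neurons on 16-electrode MEA wells were recorded 40 min at baseline on DIV 13 or 15, then 40 min after compound (0.03-40 uM), at 37 C. Value is percent change per well, fitted in loss direction versus DMSO.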

[14] = CCTE_Shafer_MEA_acute_network_burst_percentage: CCTE's Neural Acute Assay for Percentage of Network Bursts, Shafer Lab (AID 2284022);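 note: curves fitted for loss so actives lower network burst percentage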
How it was run: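 Primary rat cortical neurons on 16-electrode MEA wells, treated on DIV 13 or 15 with compound (0.03-40 uM); 40-min baseline and 40-min post-exposure recordings at 37 C. Value is percent change in spikes within network bursts versus baseline, DMSO negative control.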

[15] = CCTE_Shafer_MEA_acute_cross_correlation_HWHM: CCTE's Neural Acute Assay for Cross Correlation at Half Width at Half Maximum, Shafer Lab (AID 2284026);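 note: percent change per well from pre-dose baseline in spike cross-correlogram half width; hits are a decrease in cross-correlogram half width relative to DMSO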
How it was run: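 Primary rat cortical neurons on 16-electrode MEA wells; 40-min baseline on DIV 13 or 15, then 40-min recording with compound (0.03-40 uM) at 37 C. HWHM of spike cross-correlogram expressed as percent change from baseline per well, DMSO reference.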

[16] = CCTE_Shafer_MEA_acute_synchrony_index: CCTE's Neural Acute Assay for Synchrony, Shafer Lab (AID 2284027);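 note: network synchrony index of spontaneous spiking in primary rat cortical neurons on MEAs; fitted for loss of signal so actives lower synchrony relative to DMSO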
How it was run: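 Spontaneous firing of mature rat cortical networks is captured extracellularly on microelectrode arrays at 37 C, with wells needing ≥10 active electrodes. Each compound (0.03-40 uM) is judged by the change in synchrony index from baseline over 40 min.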

Measured: AC50

Clc1nc(Cl)nc(Nc2ccccc2Cl)n1
inactive: [1] | [2] | [3] | [4] | [5] | [6] | [7] | [8] | [9] | [10] | [11] | [12] | [13] | [14] | [15] | [16]

CC(C)NC(=O)N1CC(=O)N(c2cc(Cl)cc(Cl)c2)C1=O
inactive: [3] | [4]

C=C(C)CN(CC)c1c([N+](=O)[O-])cc(C(F)(F)F)cc1[N+](=O)[O-]
inactive: [3] | [4] | [6] | [7] | [8] | [9] | [10] | [11] | [12] | [13] | [14] | [15] | [16]
active: [1] 31.9 µM | [2] 31.9 µM

Nc1c(Cl)c(F)nc(OCC(=O)O)c1Cl
inactive: [1] | [2] | [3] | [4] | [5] | [6] | [7] | [8] | [9] | [10] | [11] | [12] | [13] | [14] | [15] | [16]

CC(C)=CC1C(C(=O)OCc2coc(Cc3ccccc3)c2)C1(C)C (stereo not drawn)
inactive: [1] | [2] | [3] | [4] | [6] | [7] | [11] | [14] | [15]
active: [8] 31.2 µM | [9] 15 µM | [10] 20 µM | [12] 20 µM | [13] 8.62 µM | [16] 20 µM

COc1cc(OC)nc(NC(=O)NS(=O)(=O)c2ncccc2OCC(F)(F)F)n1
inactive: [3] | [4]

CCCCC(O)(Cn1cncn1)c1ccc(Cl)cc1Cl (stereo not drawn)
inactive: [1] | [2] | [3] | [4] | [5] | [6] | [7] | [8] | [9] | [10] | [11] | [12] | [13] | [15] | [16]
active: [14] 2.23 µM

COCc1cnc(C2=NC(C)(C(C)C)C(=O)N2)c(C(=O)O)c1 (stereo not drawn)
inactive: [3] | [4]

N#Cc1c[nH]cc1-c1cccc2c1OC(F)(F)O2
active: [1] 4.28 µM | [2] 4.27 µM | [9] 20 µM | [10] 32.4 µM | [12] 20 µM | [15] 20 µM
inactive: [3] | [4] | [6] | [7] | [8] | [11] | [13] | [14] | [16]

Cn1c(-c2ccccc2)cc(-c2ccccc2)[n+]1C
active: [1] 1.05 µM | [2] 1.05 µM | [6] 1.15 µM | [9] 31.4 µM | [13] 20 µM | [14] 28 µM | [15] 20 µM | [16] 36.8 µM
inactive: [3] | [4] | [5] | [7] | [10] | [11] | [12]

CC(C)N1C(=O)c2ccccc2NS1(=O)=O
inactive: [1] | [2] | [3] | [4] | [5] | [6] | [7] | [8] | [9] | [10] | [11] | [12] | [13] | [14] | [15] | [16]

Cc1c(COC(=O)[C@@H]2[C@H](/C=C(\Cl)C(F)(F)F)C2(C)C)cccc1-c1ccccc1
active: [7] 1.47 µM | [9] 0.756 µM | [12] 0.931 µM | [14] 0.225 µM | [15] 2.29 µM | [16] 0.786 µM
inactive: [1] | [2] | [3] | [4] | [5] | [6] | [8] | [10] | [11] | [13]

CCCC(=NOCC)C1=C(O)CC(CC(C)SCC)CC1=O (stereo not drawn)
active: [1] 11.1 µM | [2] 11.1 µM | [7] 31 µM | [9] 27.7 µM | [11] 20.1 µM | [12] 25.4 µM | [15] 30.7 µM | [16] 28.2 µM
inactive: [3] | [4] | [6] | [8] | [10] | [13] | [14]

N#CN=C1SCCN1Cc1ccc(Cl)nc1
inactive: [1] | [2] | [3] | [4] | [6] | [7] | [8] | [9] | [10] | [11] | [12] | [13] | [15] | [16]
active: [14] 4.76 µM

COP(=S)(OC)SCn1nnc2ccccc2c1=O
inactive: [1] | [2] | [3] | [4] | [5] | [6] | [7] | [8] | [9] | [10] | [11] | [12] | [13] | [14] | [15] | [16]
active: [11] 24.1 µM

CCOc1cc(C(C)(C)C)ccc1C1COC(c2c(F)cccc2F)=N1 (stereo not drawn)
inactive: [3] | [4] | [7] | [8] | [10] | [11]
active: [1] 3.32 µM | [2] 3.32 µM | [6] 3.12 µM | [9] 20 µM | [12] 29 µM | [13] 4.3 µM | [14] 20 µM | [15] 20 µM | [16] 20 µM

O=C(Nc1ccccc1-c1ccc(Cl)cc1)c1cccnc1Cl
active: [9] 28.5 µM | [15] 23.5 µM | [16] 25.3 µM
inactive: [1] | [2] | [3] | [4] | [5] | [6] | [7] | [8] | [10] | [11] | [12] | [13] | [14]

CCCN(CC)CC1COC2(CCC(C(C)(C)C)CC2)O1 (stereo not drawn)
inactive: [1] | [2] | [3] | [4] | [5] | [6] | [7] | [8] | [9] | [10] | [11] | [12] | [13] | [14] | [15] | [16]

CC(C)N1C(=O)N(c2ccccc2)CSC1=NC(C)(C)C
inactive: [3] | [4] | [5] | [7] | [8] | [10]
active: [1] 5.21 µM | [2] 5.27 µM | [6] 4.94 µM | [9] 20 µM | [11] 13.5 µM | [12] 17.6 µM | [13] 17.4 µM | [14] 26.5 µM | [15] 20 µM | [16] 23.2 µM

CO/N=C(/C1=NOCCO1)c1ccccc1Oc1ncnc(Oc2ccccc2Cl)c1F
active: [1] 7.05 µM | [2] 7.18 µM | [9] 20 µM | [15] 20 µM | [16] 20 µM
inactive: [3] | [4] | [5] | [6] | [7] | [8] | [10] | [11] | [12] | [13] | [14]

CN/C(=N\[N+](=O)[O-])NCc1cnc(Cl)s1
inactive: [1] | [2] | [3] | [4] | [5] | [6] | [7] | [8] | [9] | [10] | [11] | [12] | [13] | [14] | [15] | [16]
